Screens deposited in PubChem BioAssay by Johns Hopkins Ion Channel Center.
KCNQ2 inh – inhibitors of rat KCNQ2 potassium channel; CHO-K1 KCNQ2, FluxOR thallium flux, 20 min; active compounds read low; B-score at 10 µM; actives 1.1% (n = 310,000);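 active = fluorescence ratio B-score at most minus 3 library SDs, with starting brightness B-score within 2 library SDs, cut at about -5.5 in these data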
Target sequence (O88943 whole entry, looked up): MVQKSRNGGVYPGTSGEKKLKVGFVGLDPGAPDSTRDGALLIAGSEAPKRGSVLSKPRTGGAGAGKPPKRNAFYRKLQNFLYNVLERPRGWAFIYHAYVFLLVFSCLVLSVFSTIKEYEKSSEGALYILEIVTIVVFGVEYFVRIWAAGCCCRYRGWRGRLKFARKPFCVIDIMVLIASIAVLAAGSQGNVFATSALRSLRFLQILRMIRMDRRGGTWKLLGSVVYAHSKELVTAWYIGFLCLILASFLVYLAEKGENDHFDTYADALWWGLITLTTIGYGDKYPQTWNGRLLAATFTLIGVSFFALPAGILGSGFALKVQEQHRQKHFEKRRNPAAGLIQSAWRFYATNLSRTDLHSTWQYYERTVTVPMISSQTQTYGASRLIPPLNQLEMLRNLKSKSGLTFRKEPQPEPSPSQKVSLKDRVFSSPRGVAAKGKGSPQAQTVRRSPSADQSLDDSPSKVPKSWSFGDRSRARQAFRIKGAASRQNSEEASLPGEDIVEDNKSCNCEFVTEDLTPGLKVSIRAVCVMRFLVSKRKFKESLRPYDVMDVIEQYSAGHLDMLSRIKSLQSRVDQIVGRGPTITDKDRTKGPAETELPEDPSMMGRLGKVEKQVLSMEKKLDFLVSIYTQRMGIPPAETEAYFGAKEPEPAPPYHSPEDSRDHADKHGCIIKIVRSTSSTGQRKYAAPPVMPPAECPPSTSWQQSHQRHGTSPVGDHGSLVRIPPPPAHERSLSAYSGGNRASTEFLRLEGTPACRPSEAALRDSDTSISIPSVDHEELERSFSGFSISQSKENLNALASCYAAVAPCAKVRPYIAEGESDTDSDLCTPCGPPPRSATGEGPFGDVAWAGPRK
KCNQ2 enhance – potentiators of rat KCNQ2 potassium channel; O88943; CHO-K1 KCNQ2, FluxOR thallium flux fluorescence; active compounds read high; B-score at 10 µM; actives 0.54% (n = 310,000); AID 2239;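 active = fluorescence ratio B-score at least 3 SD of library B-scores, with initial fluorescence B-score within 3 of them, cut at about 5.3 in these data; same plate scores as AID 2156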;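 also: B-score of peak minus minimum over baseline fluorescence ratio after K+ and Tl+ stimulus; positive B-score means potentiation of KCNQ2 with more thallium influx and brighter signal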
An asterisk follows results filed as active; i = inactive; . = no result given. Shown are actives, neighbours in structure and some others; about 1.6% of the full set was active somewhere.

SMILES | KCNQ2 inh | KCNQ2 enhance
Cc1ccc(S(=O)(=O)C2(C(=O)N3CCN(c4ccccc4F)CC3)CC2)cc1 | i | .
Cc1ccccc1N/C(SCc1ccc(Cl)cc1)=C(/C#N)C(=O)NCc1ccco1 | -7* | -7
O=C(NNc1ccc([N+](=O)[O-])cc1)C1CC1c1ccccc1 (stereo not given) | i | 6.3*
CC(C)Oc1ccc(CNC(=O)CCC(=O)N2CC(C)Sc3ccccc32)cc1 (stereo not given) | i | .
Cc1ccc(N(CCCCN2C(=O)c3ccccc3C2=O)C(=O)c2ccc(Cl)s2)cc1 | i | .
O=C(COC(=O)C1CC2CCCC(C1)C2=O)NNC(=O)c1ccc([N+](=O)[O-])cc1 (stereo not given) | i | 1.2
O=C(COc1ccc(F)cc1)Nc1nnc(S(=O)(=O)N2CCCC2)s1 | i | .
Cc1ccc2oc(C(=O)N(C)Cc3ccc(C)o3)c(C)c2c1 | -7.9* | -7.9
Cc1ccc(NC(=O)N(Cc2cccnc2)Cc2ccco2)cc1C | i | .
Cc1cc(C)nc(SCc2nnc(SCc3ccc([N+](=O)[O-])cc3)n2Cc2ccco2)n1 | -5.8* | -5.8
COc1ccc([N+](=O)[O-])cc1/C=N/NC(=O)Cc1ccccc1 | i | 6*
Cc1ccccc1-c1nnc(-c2cccs2)o1 | i | .
CCCCSc1nc(C)cc(SCC(=O)N/N=C/c2cccc(OC)c2O)n1 | i | 6.3*
CC(=O)N1CCC(C(=O)c2ccc(Cl)cc2)CC1 | i | .
CCOc1ccc2ccccc2c1C(=O)NCC(c1ccc(N(C)C)cc1)N(C)C (stereo not given) | i | 1.2
COc1ccc(OC)c(NC(=O)CSc2nnc(NC(=O)c3ccco3)s2)c1 | i | 0.46
O=C(O)c1ccc(S(=O)(=O)c2ccc3c(c2)C(=O)N(c2ccc(Br)cc2)C3=O)cc1 | i | .
CCNC(=S)N1CCc2ccccc2C1 | i | 0.35
CCCc1nccn1S(=O)(=O)c1cc(OC)ccc1OC | i | 0.69
Cc1ccc(S(=O)(=O)N2CCCC2CNC(=O)c2ccc(F)c(F)c2)cc1 (stereo not given) | i | .
CCCN(CCC)CC(O)Cn1cc(/C=C/C(=O)c2ccccc2)c2ccccc21 (stereo not given) | -6.3* | -6.3
COc1ccccc1C(=O)NNC(=O)c1ccc(Cl)cc1 | i | 0.04
Cc1cc(Br)c(NC(=O)COC(=O)C2CC2C)c(Br)c1 (stereo not given) | i | 3.5
COc1cc(NC2=Nc3cccc4cccc2c34)cc(OC)c1OC | -6* | -6
CC1CN(S(=O)(=O)c2ccc(CN3C(=O)c4cccnc4C3=O)s2)c2ccccc2O1 (stereo not given) | i | 0.03
SMILES | KCNQ2 inh | KCNQ2 enhance
C/C(=N\NC(=O)COc1cc(C)cc(C)c1)c1cccc(NC(=O)C2CCC2)c1 | i | .
O=C(c1ccccc1)n1ccc(-c2cccs2)n1 | i | 8.6*
O=C(N/N=C/c1ccccn1)c1sc2ccccc2c1Cl | i | 14*
O=C(c1ccco1)N1CCN(C(=O)c2ccc(-c3cccc(C(F)(F)F)c3)o2)CC1 | i | 0.1
CC(Oc1ccc(Cl)cc1Cl)C(=O)NN=C1CCN(C)CC1 (stereo not given) | i | 0.08
COC(=O)CSc1nnc(CSc2nc(C)cc(C)n2)n1Cc1ccco1 | i | .
CCOC(=O)CSc1nnc(NC(=O)CN2CCCCC2)s1 | i | .
CCOC(=O)c1c(-c2ccc(C)cc2)csc1NC(=O)C1CCCO1 (stereo not given) | i | 0.38
COc1ccccc1Nc1nc(N)nc(CSC(=S)N2CCCCC2)n1 | i | .
COc1cccc(OC)c1OCCCOc1cccc2cccnc12 | -5.6* | -5.6
NC(CSCc1cccc(Br)c1)C(=O)O (stereo not given) | -6* | -6
CC(NC(=O)COc1ccccc1F)C1CC2CCC1C2 (stereo not given) | -6* | -6
CCCn1c(NCc2cccc(OC)c2O)nc2ccccc21 | i | .
CC(NC(=O)c1ccc(F)cc1)C1CC2CCC1C2 (stereo not given) | i | .
N#C/C(=C\c1ccc(OC(=O)c2ccc(Cl)s2)cc1)c1nc2ccccc2[nH]1 | i | 0.17
Cc1sc2ncnc(SCC(=O)N3CCCCC3)c2c1C | i | 2.5
CNC(=S)/N=C/NOCc1ccc(Cl)cc1Cl | i | 0.59
Cc1ccc2cc(C#N)c(N3CCCN(C(=S)NCCCN(C)C)CC3)nc2c1 | i | .
Cc1cc(C)c(S(=O)(=O)NCc2ccccn2)cc1C | i | .
CCOc1ccc(NC(=O)CN(C)S(=O)(=O)c2ccc3c(c2)CCC(=O)N3)cc1 | i | .
CC1CCc2c(sc3ncnc(SCC(=O)c4ccccc4)c23)C1 (stereo not given) | i | 1.8
O=C(CSc1ncnc2c1cnn2CCc1ccccc1)Nc1cccc(C(F)(F)F)c1 | -6.7* | -6.7
Cc1cccc2cc(C(c3nnnn3Cc3ccccc3)N3CCN(c4ccccc4)CC3)c(=O)[nH]c12 (stereo not given) | -9* | -9
CCOC(=O)c1cnc2c(OC)cccc2c1N1CCN(c2ccc(OC)cc2)CC1 | i | .
C(=C1/CCCC2=C1Nc1ncnn1C2c1ccccc1)/c1ccccc1 (stereo not given) | -6.5* | -6.5
SMILES | KCNQ2 inh | KCNQ2 enhance
O=C(Nc1ccc(F)cc1F)c1cccn1-c1ncc(C(F)(F)F)cc1Cl | i | .
COc1ccc(CN(C)C(=O)c2cc(-c3ccccc3)nc3ccc(C)cc23)c(OC)c1OC | -5.7* | -5.7
CC(C)C1=NN(C(=O)c2ccccc2)C(O)(C(C)(C)C)C1 (stereo not given) | i | 7.1*
COC(=O)c1ccc(CNCC(O)COc2ccc(-c3ccccc3)cc2)cc1 (stereo not given) | i | .
CCN(CC)CCN(C(=O)c1ccc(Br)s1)c1nc2cc3c(cc2s1)OCCO3 | i | 2
O=C(COC(=O)C12CC3CC(CC(O)(C3)C1)C2)NCCc1ccc(Cl)cc1 | i | .
c1ccc2cc(CSCc3nc4ccccc4[nH]3)ccc2c1 | i | .
COc1ccc2c(C)c(C(=O)N3CCN(Cc4ccccc4)CC3)oc2c1 | -6.2* | -6.2
COCc1cc(Sc2ccc(Br)cc2)nc(-c2ccccc2)n1 | i | .
Cc1cc(Nc2ccccc2)n(-c2cccc(Cl)c2)n1 | -6* | -6
CCCCOP(=O)(OCCCC)C(Nc1ccc(C(=O)OCC)cc1)c1ccncc1 (stereo not given) | -5.7* | -5.7
CCCCN(C)C(=O)c1oc2ccc(S(=O)(=O)N3CCCCCC3)cc2c1C | -5.6* | -5.6
COc1cc(CN(C)Cc2ccccc2)cc(OC)c1O | i | 0.4
O=C1CC(c2ccc(Br)cc2)NC(c2ccc(Br)cc2)C1c1ccccc1 (stereo not given) | -5.7* | -5.7
NNC(=O)CN1C(=O)Nc2ccc(Cl)cc2C1c1ccccc1 (stereo not given) | i | 2.3
Cc1cc(C)c2sc(NC(=O)C3=COCCO3)nc2c1 | i | 1.1
CSc1ncccc1C(=O)NCCc1ccc(S(N)(=O)=O)cc1 | i | .
CC(C)C1=CC2=CCC3C(C)(C(=O)O)CCCC3(C)C2CC1 (stereo not given) (tested in a mixture with another compound) | -5.8* | -5.8
Cc1cc(C(C)(C)C)oc1C(=O)N(CC(=O)NC1CCCC1)Cc1ccccc1Cl | -6.2* | -6.2
